High-throughput results deposited in PubChem by several laboratories.
Rows were chosen to be rich in hits. Some 0.51% of all compounds tested hit in one or more screens of this group.
AddAB inh: less growth of phage-infected E. coli with AddAB; E. coli expressing H. pylori AddAB, absorbance growth; inhibition, % at 11.9 µM; 330,000 compounds, 0.29% hits; AID 435030; in the data active means inhibition above about 12%
Tat transport: inhibitors of E. coli Tat protein transport; inhibition, % at 10 µM; 340,000 compounds, 0.036% hits; E. coli MC4100 TorA-mCherry Tat export, fluorescence;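 active means mean replicate inhibition at least 50% and at least half of replicates individually reaching 50%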;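 further: exported cargo escapes ClpAP degradation while cytoplasmic cargo is degraded and loses fluorescence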
phage Ecoli inh: E. coli growth loss with phage present; growth absorbance; inhibition, % at 11.9 µM; 360,000 compounds, 0.26% hits; AID 651602; in the data active means inhibition above about 11%
E coli growth-1: reduces bacterial viability in AddAB counter-screen; E. coli V3065 growth, OD600 absorbance, 18 h; inhibition, % at 11.9 µM; 330,000 compounds, 0.27% hits;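 active means inhibition above the campaign's mean inhibition across all tested compounds plus 3 SD, cut at about 9.9% in these data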;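 further: uninfected addAB+ strain grown without phage in ampicillin broth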
E coli growth-2: inhibitors of Escherichia coli growth; OD600, 23 h; stronger effect = lower value; OD600 absorbance (no concentration beside the values); 330,000 compounds, 0.21% hits; AID 1053175;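 active means OD600 absorbance below the run mean of sample wells minus 3.6 SD, in any replicate, cut at about 0.56 in these data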
RecBCD conf: growth loss of phage-infected V66 E. coli, RecBCD confirmation screen; shares compounds with phage Ecoli inh; E. coli V66 + T4 2- phage, growth OD; inhibition, % at 11.9 µM; 890 compounds, 45% hits;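 active means mean inhibition over triplicates exceeding the hit threshold derived in the original primary screen, cut at about 11% in these data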
Ecoli viability: counter-screen for RecBCD inhibitors: inhibitors of bacterial viability. 890 compounds, 29% hits. inhibition, % at 11.9 µM. shares compounds with phage Ecoli inh. E. coli viability, absorbance (OD) growth; in the data active means inhibition above about 20%;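 further: E. coli strain V66 grown with compound alone and no phage infection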
AddAB counter: growth loss of phage-infected AddAB E. coli, RecBCD counter-screen; shares compounds with phage Ecoli inh; E. coli expressing H. pylori AddAB + T4 phage, OD growth; gene 2 mutant T4, recBCD-deleted host; inhibition, % at 11.9 µM; 890 compounds, 45% hits; AID 651984;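 active means mean inhibition above the solvent-only control wells' mean plus 3 SD, cut at about 22% in these data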;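 further: higher means less bacterial growth from phage killing when AddAB is blocked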
Large screens that a line does not name were inactive (follow-up assays come after a bar, where shown).

C=C(C)CNC(=O)C1CCC(=O)N(CCCc2ccccc2)C1 (centres undefined)	phage Ecoli inh 30 (no result: E coli growth-2) | RecBCD conf inactive | Ecoli viability inactive | AddAB counter inactive
CCN(CC)c1ccc(C(NC(=O)C(C)C)c2ccc3cccnc3c2O)cc1 (centres undefined)	phage Ecoli inh 20.9 (no result: AddAB inh, Tat transport, E coli growth-1, E coli growth-2) | RecBCD conf inactive | Ecoli viability inactive | AddAB counter inactive
O=C(Nc1ccccc1)Nc1cc(Cl)cc(Cl)c1	none (no result: E coli growth-2)
Cc1ccc(C(=O)NC2CCCCN(C)C2=O)cc1 (centres undefined)	none (no result: AddAB inh, Tat transport, E coli growth-1, E coli growth-2)
O=C(O)c1ccc(S(=O)(=O)/N=C2\C=C(Nc3ccccc3F)C(=O)c3ccccc32)cc1	phage Ecoli inh 12.6 | RecBCD conf inactive | Ecoli viability inactive | AddAB counter inactive
Cc1cc(C=C2C(=N)N3C(=NC2=O)SN=C3S(C)(=O)=O)c(C)n1-c1ccccc1	none (no result: AddAB inh, Tat transport, phage Ecoli inh, E coli growth-1)
C=CCn1cc(C(=O)N2CCN(C)CC2)c(=O)c2cc(S(=O)(=O)N3CCCC3)ccc21	phage Ecoli inh 22 | RecBCD conf inactive | Ecoli viability inactive | AddAB counter inactive
O=[N+]([O-])c1cc2c(ccc3occc32)o1	phage Ecoli inh 101 (no result: AddAB inh, Tat transport, E coli growth-1, E coli growth-2) | RecBCD conf 102 | Ecoli viability 103 | AddAB counter 102
O=C(CSc1ncccn1)Nc1ccc2c(c1)OCO2	none
Cc1ccccc1C(=O)NCC(C)NC(=O)c1ccccc1C (centres undefined)	phage Ecoli inh 100 | RecBCD conf inactive | Ecoli viability inactive | AddAB counter inactive
CCOC(=O)C=c1sc2n(c1=O)CCN=2	none (no result: AddAB inh, Tat transport, phage Ecoli inh, E coli growth-1)
Nc1ccc(S(=O)(=O)Nc2ncccn2)cc1	phage Ecoli inh 10.9 | RecBCD conf inactive | Ecoli viability inactive | AddAB counter inactive
CC(=O)c1cc(F)c(N2CCN(C(=O)c3ccco3)CC2)cc1C	none
O=C(Nc1ccccc1-c1nnn(CC(=O)N2CCOCC2)n1)c1ccc(F)cc1	phage Ecoli inh 11 | RecBCD conf inactive | Ecoli viability inactive | AddAB counter inactive
CC1CN(N=Cc2ccc([N+](=O)[O-])o2)C(=N)O1 (centres undefined)	phage Ecoli inh 45.8, E coli growth-2 0.065 (no result: AddAB inh, E coli growth-1) | RecBCD conf 85.1 | Ecoli viability 101.7 | AddAB counter 102.9
CCOC(=O)C1CN(c2cc3c(cc2F)c(=O)c(C(=O)O)cn3CC)OC1C(=O)OCC (centres undefined)	none
O=C(O)c1cccc(NC(=S)NC(NC(=O)c2ccco2)C(Cl)(Cl)Cl)c1 (centres undefined)	none
CC(=O)N1N=C(c2cccc([N+](=O)[O-])c2)OC1c1ccc(Br)cc1 (centres undefined)	none
COC(=O)C1CCC(C)C(c2ccc(C)cc2)N1C(=O)c1ccc(C=NOCCC2C=CC(OC(C)=O)C(COC(C)=O)O2)cc1 (centres undefined)	none (no result: AddAB inh, Tat transport, phage Ecoli inh, E coli growth-1)
c1ccc2c(c1)[nH]c1ccccc12	none
O=c1ccc2cc3c([nH]c4ccc(Br)cc43)oc-2c1O	phage Ecoli inh 14 | RecBCD conf inactive | Ecoli viability inactive | AddAB counter inactive
COC(=O)C1=C(C)N(Cc2ccccc2)C(=NCc2cc(OC)c(OC)c(OC)c2)NC1c1ccccc1 (centres undefined)	none (no result: AddAB inh, Tat transport, phage Ecoli inh, E coli growth-1)
COCCNc1nnc(Cc2ccc(OC)c(OC)c2)c(=O)[nH]1	none
O=C(N/N=C/c1c(O)n(Cc2ccccc2)c(=O)c2ccccc12)c1cccnc1	phage Ecoli inh 15, E coli growth-1 11 | RecBCD conf inactive | Ecoli viability inactive | AddAB counter inactive
Cc1ccc(C(=O)N/N=C\c2ccc(-c3ccc([N+](=O)[O-])cc3)o2)cn1	none (no result: E coli growth-2)
CC1CCCC(C)N1c1nnc(NC(=O)c2cc(-c3ccc(Br)cc3)on2)s1 (centres undefined)	phage Ecoli inh 94.9 (no result: E coli growth-2) | RecBCD conf inactive | Ecoli viability inactive | AddAB counter inactive
COc1ccc(N/N=C/c2c(C(=O)O)ccc3ccccc23)cc1	phage Ecoli inh 11, E coli growth-1 16 (no result: E coli growth-2) | RecBCD conf inactive | Ecoli viability inactive | AddAB counter inactive
COc1ccccc1C(=O)NC(CCSC)C(=O)NNC(=O)c1ccccc1O (centres undefined)	phage Ecoli inh 12 | RecBCD conf inactive | Ecoli viability inactive | AddAB counter inactive
CC(=NNc1ccc(F)cc1F)c1ccc(N2CCOCC2)cc1	none (no result: AddAB inh, Tat transport, phage Ecoli inh, E coli growth-1)
COc1ccc(C(=O)ON=C(c2cccs2)C(C)(C)C)cc1	none (no result: AddAB inh, Tat transport, phage Ecoli inh, E coli growth-1)
CCS(=O)(=O)NCCc1csc(-c2cccnc2)n1	phage Ecoli inh 97 | RecBCD conf inactive | Ecoli viability inactive | AddAB counter inactive
Cc1[nH]n(-c2ccccc2)c(=O)c1C=Nc1ccc(S(=O)(=O)Nc2nccs2)cc1	phage Ecoli inh 15 | RecBCD conf inactive | Ecoli viability inactive | AddAB counter 26
Cn1c(-c2ccccc2)cc(=O)cc1-c1ccccc1	none (no result: AddAB inh, Tat transport, E coli growth-1, E coli growth-2)
Nc1nonc1-n1nnc(C(=O)NN=Cc2ccoc2)c1CSc1ccccc1	none (no result: AddAB inh, Tat transport, phage Ecoli inh, E coli growth-1)
Cc1noc(NS(=O)(=O)c2ccc(N)cc2)c1C	phage Ecoli inh 10.9 | RecBCD conf inactive | Ecoli viability inactive | AddAB counter 23.2
CC(C)CC(NC(=O)Nc1ccccc1F)C(=O)O (centres undefined)	none (no result: AddAB inh, Tat transport, phage Ecoli inh, E coli growth-1)
Cc1ccc(-c2cnc(NCc3cc4c(cc3[N+](=O)[O-])OCO4)n2C)cc1C	phage Ecoli inh 11 | RecBCD conf inactive | Ecoli viability inactive | AddAB counter inactive
Cc1ccc(-c2nc(CS(=O)CC(=O)NCc3ccccc3)c(C)o2)cc1 (centres undefined)	phage Ecoli inh 29 | RecBCD conf inactive | Ecoli viability inactive | AddAB counter inactive
Cc1cccc(Nc2nnc(SCc3cn4ccsc4n3)s2)c1	phage Ecoli inh 17 | RecBCD conf inactive | Ecoli viability inactive | AddAB counter inactive
Cc1cn(C2CCC(CO)O2)c(=O)[nH]c1=O (centres undefined)	phage Ecoli inh 24 (no result: AddAB inh, E coli growth-1) | RecBCD conf 20 | Ecoli viability inactive | AddAB counter 60
Cc1ccc(NC(=S)NC(NC(=O)c2ccco2)C(Cl)(Cl)Cl)cc1 (centres undefined)	phage Ecoli inh 14, E coli growth-1 11 | RecBCD conf inactive | Ecoli viability inactive | AddAB counter inactive
OCC1OC(n2cnc3c(=S)nc[nH]c32)CC1O (centres undefined)	phage Ecoli inh 18 (no result: AddAB inh, E coli growth-1) | RecBCD conf inactive | Ecoli viability inactive | AddAB counter inactive
CC1=C(C(=O)OCC2CCCO2)C(c2coc3ccc(Cl)cc3c2=O)C2=C(CCCC2=O)N1 (centres undefined)	none
